# According to PubChem BioAssay AID1347171 (National Center for Advancing Translational Sciences (NCATS), 2019):
# Inconclusive results are not listed. Calls of active or inactive are those of the source. Calls come from the whole dose curve; as a rule, active = well fitted inhibition curve with a large enough effect; inconclusive = small, poorly fitted or top-dose-only effect; inactive = no such curve, though single readings can be large or run the other way.
# Test: Orthogonal mCherry assay for qRT-PCR qHTS of selected Zika virus inhibitors
# Source text: Description: Assay Submitters (PI): Avindra Nath, Ph.D., National Institute of Neurological Disorders and Stroke (NINDS), Bethesda, MD Radhakrishnan Padmanabhan, Ph.D., Georgetown University (GU), Washington D.C. Zika Virus causes congenital defects, including microcephaly and is associated with Guillain-Barre syndrome, eningoencephalitis and myelitis in infected adult. […] Using a target-based approach, we hope to establish a screening paradigm to uncover novel, cell-active NS2B-NS3 protease (Zika Virus) specific inhibitors from NCATS' collection of small molecules using qHTS. […] Four assay panel was created to identify potential Zika Virus inhibitors. Namely, (1) GU unlinked NS2B-NS3 AMC tagged protease qHTS, (2) GU unlinked NS2B-NS3 Rhodamine tagged protease qHTS, (3) NINDS linked NS2B-NS3 AMC tagged protease qHTS, (4) NINDS linked NS2B-NS3 Rhodamine tagged protease qHTS. Inhibitors of the Zika virus primary screens are confirmed using qRT-PCR secondary assays, mCherry orthogonal assay, and Vero cells viability counterscreen. Early Translation Branch (ETB) National Center for Advancing Translational Sciences (NCATS), Rockville, MD National Institute of Health (NIH), Bethesda, Maryland
# 384 well ZIKV-mCherry Assay: We have developed a new orthogonal imaging assay in 384-well plate format, which uses recombinant virus ZIKV-mCherry in Vero cells. Briefly, 30 microL of Vero cells derived from a green monkey cell line, were dispensed by Multidrop Dispenser into a clear solid bottom black 384 well plate (ultracarrier, Perkin Elmer LifeSciences) at a concentration of 5,000 cells per well. […] The TIFFs were quantitated using the canned Multi Target Analysis protocol (GE Investigator Workstation software v3.7.2). […] A recombinant Zika viral infection was monitored in the Cy5 channel (cells) using a 2 microm collar dilation from the nuclear bitmap. mCherry objects with an average nuclear RFU intensity above 450 (3 stdev above mean negative control wells) were considered "mcherry positive" and data was analyzed by percent infection rate.
row,Compound,Potency
1,CC(C)=CCC[C@]1(C)C=Cc2c(O)c3c(c(CC=C(C)C)c2O1)O[C@]12C(=C[C@@H]4CC1C(C)(C)O[C@@]2(C/C=C(/C)C(=O)O)C4=O)C3=O,3.55 µM (active)
2,CC(=O)c1c(O)c(C)c(O)c(Cc2c(O)c3c(c(C(=O)/C=C/c4ccccc4)c2O)OC(C)(C)C=C3)c1O,11.2 µM (active)
3,O=C1OC(c2ccc(O)c(S(=O)(=O)O)c2)(c2ccc(O)c(S(=O)(=O)O)c2)c2c(Br)c(Br)c(Br)c(Br)c21,inactive
